# Measured values from PubChem BioAssay (NCATS).
# Records with an inconclusive call do not appear. A call without a number means that no potency is given here. Active and inactive are the calls of the source. Unless noted, calls follow the shape of the dose curve; as a rule, active = well fitted curve in the direction sought with a large enough effect; inconclusive = small, poorly fitted or top-dose-only effect, or another doubt; inactive = no such curve, though single readings can be large; an effect the other way counts as inactive or inconclusive. Peptide text beside a SMILES is read from it. * marks the point of attachment. Octanoyl = CCCCCCCC(=O)*
# Key:
# [1] = Panc-1005 Cancer Cell Toxicity qHTS against the NCATS CANVASS Library (AID 1347349); also: nearly all actives have a fitted effect of over 60% in size; also: potency is read from the fitted curve at half-maximal effect
# Method in brief: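 1000 cells/well; 4 h settle; 11-pnt titration; 72 h, 37 degrees C, 5% CO2; CellTiter-Glo, 15min RT; luminescence read.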
# [2] = test system: NAD(P)H diaphorase (Clostridium kluyveri); assay: Diaphorse counterscreen qHTS: Assay Interference Panel against the NCATS CANVASS Library (AID 1347362)
# Method in brief: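 Clostridium kluyveri diaphorase in PBS + 0.01% Tween-20 preincubated 15 min with compounds. Resazurin and NADH then added for 5 min at room temperature in the dark; resorufin fluorescence read (ex 525, em 598).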
# [3] = KB-8-5-11 Cancer Cell Toxicity qHTS against the NCATS CANVASS Library (AID 1347364); also: nearly all actives have a fitted effect of over 75% in size; also: potency is read from the fitted curve at half-maximal effect
# Method in brief: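 Terse: KB-8-5-11, 500 cells/well, 72 hr, 37C/5% CO2, 11-pt titration, CellTiter-Glo readout; confirmatory runs ± 1uM tariquidar in medium.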
# [4] = qHTS for activators of dead-cell proteases activity screened against the NCATS CANVASS Library (AID 1347392);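 also: luminescence from protease leaking out of membrane-damaged cells cleaving impermeant substrate; rising signal means more cytotoxicity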
# Method in brief: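 HepG2, 2000 cells/well, 18 h attach; cpd 11-pt, 5 h 37C 5% CO2; CytoTox-Glo (AAF-aminoluciferin) 15 min RT; luminescence read.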
# [5] = biological target: Nuclear receptor subfamily 1 group I member 3 (Homo sapiens) (UniProt Q14994); assay: qHTS for Constitutive Androstane Receptor (CAR) Antagonist screened against the NCATS CANVASS Library (AID 1347372); also: potency is read from the fitted curve at half-maximal effect
# Method in brief: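 Luminescence readout (ONE-Glo, 30 min RT) of CYP2B6-2.2kb reporter in HepG2-hCAR cells after 24hr, 37C treatment with compound against 50 nM CITCO; CellTiter-Fluor viability read beforehand.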
# [6] = Cytotoxicity qHTS for assessment of Hepg2 cells membrane integrity screened against the NCATS CANVASS Library (AID 1347387)
# Method in brief: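 Cells were seeded at 2000 per well and left overnight to attach. Compounds were pin-transferred to give 0.59 nM - 46 uM in an 11-point series and incubated 5 hr at 37C. CytoTox-ONE reagent was added and, after 10 min at room temperature, fluorescence (ex 560, em 590 nm) was read.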
# [7] = HEK-293 Cancer Cell Toxicity qHTS against the NCATS CANVASS Library (AID 1347355); also: nearly all actives have a fitted effect of over 65% in size; also: potency is read from the fitted curve at half-maximal effect
# Method in brief: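 First, 1000 cells go into each well and rest for 4 hours. Next, an 11-point dilution range is pinned in. Plates then incubate 72 hours before CellTiter-Glo addition and luminescence reading.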
# [8] = SDT Cancer Cell Toxicity qHTS against the NCATS CANVASS Library (AID 1347365); also: nearly all actives have a fitted effect of over 60% in size; also: potency is read from the fitted curve at half-maximal effect
# Method in brief: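 Cytotoxicity is measured from cellular ATP: compounds in an 11-point concentration series are pinned onto SDT cells, incubated 72 hr at 37C, then CellTiterGlo is added and luminescence read.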
# [9] = qHTS for Antimalaria activity screened against the NCATS CANVASS Library (AID 1347380); also: nearly all actives have a fitted effect of over 40% in size; also: potency is read from the fitted curve at half-maximal effect
# Method in brief: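 Compounds are titrated over 11 concentrations onto Dd2 parasite cultures (0.3% parasitemia, 2.5% hematocrit). Growth over 72 h at 37C in low oxygen is measured as SYBR Green DNA fluorescence after lysis.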
# [10] = Primary qHTS for inhibitors of nuclear receptor binding SET domain protein 2 (NSD2) in an isogenic RCH-ACV NSD2 p.E1099K mutant (9B) (AID 1645876); also: nearly all actives have a fitted effect of over 70% in size
# [11] = Primary qHTS for inhibitors of nuclear receptor binding SET domain protein 2 (NSD2) in an RCH-ACV wild type WT cells (2C) (AID 1645877); also: nearly all actives have a fitted effect of over 70% in size
# [12] = biological target: Glutathione peroxidase 1 (Homo sapiens) (UniProt P07203); assay: Primary qHTS Assay for Inhibitors of Recombinant Selenoprotein Glutathione Peroxidase 1 (GPX1) (AID 1845191); also: nearly all actives have a fitted effect of over 65% in size
# Method in brief: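 GR-coupled readout: NADPH consumption tracked by fluorescence, ex 340/em 450 nm, at t=0 and after 15 min at RT. Final mix 10 nM GPX1, 1 mM GSH, 0.5 mM CHP, 0.5 mM NADPH, 100 nM GR, 0.01% BSA, following 30 min enzyme–compound preincubation.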
# [13] = biological target: Phospholipid hydroperoxide glutathione peroxidase GPX4 (Homo sapiens) (UniProt P36969); assay: Primary qHTS Assay for Inhibitors of Recombinant Selenoprotein Glutathione Peroxidase 4 (GPX4) (AID 1845192); conditions: outcome: dose series up to 50 µM unless noted; also: series mostly up to about 50 µM; nearly all actives have a fitted effect of over 65% in size
# Method in brief: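 Steps: GPX4 plus compound, 30 min RT; add GR/GSH/NADPH master mix; start with cumene hydroperoxide; read 340/450 nm fluorescence at 0 and 15 min. Finals were 200 nM GPX4, 1 mM GSH, 0.5 mM CHP, 0.5 mM NADPH, 100 nM GR.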
# [14] = qHTS drug screen for cell cycle checkpoint inhibitors in PARPi-resistant BRCA-mutant ovarian cancer cell lines. (AID 1963452; calls by dose curve); conditions: PEO1/OlaR viability, CellTiter-Glo luminescence, 96 h, stronger effect = lower value
# Method in brief: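 PEO1, PEO4 and PEO1/OlaR ovarian cancer cells, 600 per well, exposed 96 h at 37C to a dilution series. Viability read by CellTiter-Glo luminescence, normalized to DMSO and empty wells; activity summarized as Z-AUC.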
# Nuclear receptor subfamily 1 group I member 3 (Homo sapiens), sequence (Q14994 whole entry, looked up): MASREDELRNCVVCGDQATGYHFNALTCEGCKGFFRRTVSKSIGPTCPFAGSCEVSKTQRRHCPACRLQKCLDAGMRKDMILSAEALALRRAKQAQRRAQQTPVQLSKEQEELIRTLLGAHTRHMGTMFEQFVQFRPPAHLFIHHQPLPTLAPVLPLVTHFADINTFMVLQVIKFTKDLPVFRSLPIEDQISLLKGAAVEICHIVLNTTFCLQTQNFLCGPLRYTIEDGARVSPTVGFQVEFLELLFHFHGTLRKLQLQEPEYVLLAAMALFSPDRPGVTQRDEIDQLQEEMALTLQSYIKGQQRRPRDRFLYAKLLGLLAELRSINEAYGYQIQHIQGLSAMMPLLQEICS
# Glutathione peroxidase 1 (Homo sapiens), sequence (P07203 whole entry, looked up): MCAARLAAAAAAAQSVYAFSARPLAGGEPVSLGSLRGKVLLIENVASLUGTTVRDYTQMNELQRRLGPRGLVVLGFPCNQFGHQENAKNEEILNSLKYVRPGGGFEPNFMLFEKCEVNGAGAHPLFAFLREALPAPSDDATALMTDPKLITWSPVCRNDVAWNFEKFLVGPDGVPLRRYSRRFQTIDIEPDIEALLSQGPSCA
# Phospholipid hydroperoxide glutathione peroxidase GPX4 (Homo sapiens), sequence (P36969 whole entry, looked up): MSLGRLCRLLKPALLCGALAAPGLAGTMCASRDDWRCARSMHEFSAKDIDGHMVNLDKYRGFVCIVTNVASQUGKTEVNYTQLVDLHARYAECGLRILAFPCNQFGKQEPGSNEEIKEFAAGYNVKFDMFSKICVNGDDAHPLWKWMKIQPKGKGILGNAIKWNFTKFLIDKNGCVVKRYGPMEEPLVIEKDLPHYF
compound,measurement,setting,value
CCCCCCC[C@@H](C/C=C/CCC(=O)NCCc1c[nH]c2ccccc12)OC,Potency,[1],inactive
same,Potency,[2],inactive
same,Potency,[3],inactive
same,Potency,[4],inactive
COc1ccc(CCCc2cc(O)c(OC)c(O)c2)c(O)c1O,Potency,[1],inactive
same,Potency,[5],inactive
same,outcome,[6],inactive
same,Potency,[4],inactive
O=C1C[C@@H](c2ccc(O)c(-c3c(O)cc(O)c4c3O[C@H](c3ccc(O)cc3)CC4=O)c2)Oc2cc(O)cc(O)c21,Potency,[7],inactive
same,Potency,[3],inactive
same,Potency,[8],inactive
C=C(NC(=O)c1csc(-c2nc3c(cc2O)-c2nc(cs2)C(=O)NC(C(C)O)C(=O)N/C(=C(\C)O)c2nc(cs2)C(=O)NC2c4nc(cs4)C(=O)NC(COC(=O)c4c5c6c(cccc6n4O)COC(=O)[C@@H](OC4C[C@](C)(O)[C@H](N(C)C)[C@H](C)O4)C2OC5)c2nc-3cs2)n1)C(N)=O (stereo partly specified),Potency,[1],inactive
same,Potency,[2],inactive
same,Potency,[5],inactive
same,Potency,[9],0.334 µM (active)
same,outcome,[6],inactive
same,Potency,[4],inactive
CCCCCC[C@H](CCCCC[C@@H](O)C(N)=O)OC(=O)[C@@H]1CC=CN1C(=O)c1ccccc1O,Potency,[3],inactive
same,outcome,[6],inactive
same,Potency,[4],inactive
CC(=O)NC[C@@H]1O[C@H](CC/C=C(C)/C(C)=C/C=O)[C@H](C)C[C@H]1O,Potency,[7],inactive
same,Potency,[2],inactive
same,Potency,[5],inactive
same,Potency,[9],inactive
same,outcome,[6],inactive
CO[C@@H]1C[C@@H](C[C@H]2CC[C@H](C)[C@H]([C@@H](C)C(=O)O)O2)O[C@]2(O[C@](C)([C@H]3CC[C@@](C)([C@@H]4O[C@@H]([C@H]5O[C@](C)(O)[C@H](C)C[C@@H]5C)C[C@@H]4C)O3)C[C@H]2C)[C@@H]1C,Potency,[1],3.75 µM (active)
same,Potency,[7],0.296 µM (active)
same,Potency,[3],5.9 µM (active)
same,Potency,[9],0.0042 µM (active)
C=CC(C)(C)C(=O)[C@@H](C)[C@@H]1CC[C@](C)(C=C)O1,Potency,[8],inactive
same,Potency,[5],inactive
same,Potency,[9],inactive
same,Potency,[4],inactive
C[C@@H](O)[C@H]1OC(=O)C=C2[C@]3(C)[C@H]4[C@H](OC(=O)[C@@]4(C)[C@@H](O)[C@H]4O[C@H]43)[C@H]3O[C@@]231,Potency,[1],2.11 µM (active)
same,Potency,[7],1.48 µM (active)
same,Potency,[2],inactive
same,Potency,[3],1.48 µM (active)
same,Potency,[8],1.18 µM (active)
same,Potency,[5],5.24 µM (active)
same,Potency,[9],0.594 µM (active)
COc1c(O)cc2oc(-c3ccccc3)cc(=O)c2c1O,Potency,[1],inactive
same,Potency,[7],inactive
same,Potency,[2],inactive
same,Potency,[5],inactive
same,Potency,[4],inactive
CC1=CC[C@@]2(C[C@@H]1O)[C@@H](C(=O)O)CC[C@H]2C(C)C,Potency,[1],inactive
same,Potency,[2],inactive
same,Potency,[3],inactive
same,Potency,[8],inactive
same,Potency,[4],inactive
C=C1[C@H]2CC[C@@]3(C=CC(=O)[C@@](C)(CCC(=O)Nc4c(O)ccc(C(=O)O)c4O)C3C2)[C@H]1O (stereo partly specified),Potency,[2],inactive
same,Potency,[5],inactive
same,Potency,[9],inactive
same,outcome,[6],inactive
same,Potency,[4],inactive
CN1CC[C@]2(c3cccc4c3N[C@@H]3N(C)CC[C@]43[C@@]34CCN(C)[C@@H]3Nc3ccccc34)c3ccccc3N[C@H]12,Potency,[1],16.8 µM (active)
same,Potency,[7],7.43 µM (active)
same,Potency,[2],inactive
same,Potency,[3],16.6 µM (active)
same,Potency,[8],2.96 µM (active)
same,Potency,[5],26.3 µM (active)
same,Potency,[9],1.49 µM (active)
same,outcome,[6],inactive
CCCCCCCC(=O)N[C@@H](CC(C)C)C(=O)N[C@H](C=O)CCC(=O)O (Octanoyl-Leu-Glu-aldehyde),Potency,[1],inactive
same,Potency,[8],inactive
same,Potency,[5],inactive
same,outcome,[6],inactive
C=C(C)[C@@H]1CC[C@]2(C)CC[C@]3(C)[C@H](CC[C@@H]4[C@@]5(C)CC[C@H](O)C(C)(C)[C@@H]5CC[C@]43C)[C@@H]12,Potency,[7],inactive
same,Potency,[3],inactive
same,Potency,[8],inactive
same,Potency,[5],inactive
same,Potency,[9],inactive
same,outcome,[6],inactive
same,Potency,[4],inactive
COc1cc(/C=C2/C(=O)N(c3ccc(O)cc3C(=O)O)[C@H](c3ccc(O)c(OC)c3)C2C(=O)Nc2ccc(O)cc2C(=O)O)ccc1O (stereo partly specified),Potency,[1],inactive
same,Potency,[2],inactive
same,Potency,[5],inactive
same,outcome,[6],inactive
same,Potency,[4],inactive
CC(C)=CCC[C@@H](C)[C@@H]1CC[C@@]2(C)C[C@H]3C(C)=CC(=O)[C@@H]3/C(C=O)=C\C[C@H]12,Potency,[1],7.49 µM (active)
same,Potency,[7],9.35 µM (active)
same,Potency,[2],inactive
same,Potency,[3],10.5 µM (active)
same,outcome,[6],inactive
same,Potency,[4],inactive
C=C1C[C@@]23C=CC(=O)[C@@](C)(CCC(=O)Nc4c(OC5O[C@H](CO)[C@@H](O)[C@H](O)[C@H]5O)ccc(C(=O)O)c4O)C2C[C@@H]1CC3 (stereo partly specified),Potency,[1],inactive
same,Potency,[8],inactive
same,Potency,[5],inactive
same,Potency,[9],inactive
same,Potency,[4],inactive
CC1(C)CC[C@]2(C(=O)O)CC[C@]3(C)C(=CC[C@@H]4[C@@]5(C)C[C@@H](O)[C@H](O)C(C)(C)[C@@H]5CC[C@]43C)[C@@H]2C1,Potency,[8],inactive
same,Potency,[5],inactive
same,Potency,[10],inactive
same,Potency,[11],inactive
same,Potency,[12],inactive
same,Potency,[13],inactive
same,Z-AUC,[14],1.45 (inactive)
same,Z-AUC,[14]; measured here: PEO1 parental Z-AUC,0.722
same,Z-AUC,[14]; measured here: PEO4 Z-AUC,0.511
CN1CCc2cc3c(c4c2[C@H]1[C@@H](O)c1ccccc1-4)OCO3,Potency,[8],18.7 µM (active)
C[C@H]1C[C@@H]([C@@H]2CC[C@]34O[C@H](CC[C@@]35C[C@H](C)C(=O)O5)CN24)OC1=O,Potency,[1],inactive
same,Potency,[2],inactive
same,Potency,[3],inactive
same,Potency,[8],inactive
same,Potency,[5],inactive
same,Potency,[9],inactive
CC(O)/C=C/C1(O)C(C)(C)CC(O)CC1(C)O (stereo unspecified),Potency,[7],inactive
same,Potency,[2],inactive
same,Potency,[8],inactive
same,Potency,[5],inactive
same,outcome,[6],inactive
